Experimental data taken from ChEMBL document CHEMBL4513216, “Probing the Open Global Health Chemical Diversity Library for Multistage-Active Starting Points for Next-Generation Antimalarials” (ACS Infect Dis, 2020).
Screen size: about 69,000 compounds; about 8,600 (12%) showed an effect of 50% or more. The list comes from a sample in which strong results are over-represented; it also holds similar structures and randomly drawn compounds.

tested on: Plasmodium berghei; test: Screen against P. berghei liver stage (PbLuc), transformed with Luciferase, at 10uM; type: functional, HepG2; conditions: tested at 10 uM

| SMILES | INHIBITION |
| --- | --- |
| CCN(C(=O)Nc1nncs1)C(C)c1cccc(OC)c1 (configuration not stated) | -5.22% |
| O=C([C@H]1CN(Cc2nccs2)C[C@H]2OCC[C@@H]12)N1CCCCO1 | 22.2% |
| CNC(=O)C1CCCCN1C(=O)Cc1csc(-c2ccc(C)o2)n1 (configuration not stated) | -7.72% |
| CCN(CCn1cccn1)Cc1nc(-c2ccc(F)cc2)oc1C | 62.4% |
| O=C(Nc1ccc(CC(=O)N2CCCC2)cc1)NC1CC1 | 36.2% |
| CC(=O)Nc1nc(C2CCN(CC(N)=O)CC2)cs1 | 63.7% |
| OC(c1cnn(-c2ccccc2)c1)C(F)(F)F (configuration not stated) | 26.5% |
| CCn1cnnc1CCNS(=O)(=O)N1CCCC1c1ccco1 (configuration not stated) | 27.7% |
| CC(=O)N1CC(=O)N(c2ccccc2)CC12CCN(Cc1ccoc1)C2 (configuration not stated) | 38.3% |
| c1cncc(CN2CC[C@@H]3[C@@H]2CCN3Cc2ccc3c(c2)OCO3)c1 | -8.51% |
| O=C1NC2(CCN(C(=O)c3ccc(Cl)cc3)CC2)CC1c1ccccc1 (configuration not stated) | 14% |
| COC(=O)CNC(=O)c1c(-n2cnnn2)sc2c1CCCC2 | -5.59% |
| O=C(c1cccnc1)N1CCSCC1 | 35.7% |
| CSCC(=O)N1C[C@H](c2ccc(C)o2)[C@@H](N)C1 | -1.45% |
| CCCn1c(C)c(CC(=O)NCCOC)c2c1CC(C)(C)CC2=O | -3.72% |
| Cc1cc(N2CCC(O)(CN(C)C)C2)c2cc3c(cc2n1)OCO3 (configuration not stated) | -7.02% |
| Cc1c(C(=O)O)cnn1-c1ccc(-c2nc(C3CC3)no2)cn1 | 34% |
| Cc1n[nH]c(C)c1C1CCCN1C(=O)NC(C)(C)C (configuration not stated) | 31.1% |
| O=C(CNc1ccc(OC2CCOC2)cc1)NCc1ccc(F)cc1 (configuration not stated) | -68.6% |
| Cc1nc(C)n(CCCNC(=O)C(C)n2ccnc2C(C)C)n1 (configuration not stated) | -129% |
| CS(=O)(=O)N[C@@H]1CCO[C@]2(CCN(C(=O)C3=CCCC3)C2)C1 | 21% |
| CC(C)NC(=O)N1CCC(c2nnc3ccc(C(=O)N(C)C)cn23)C1 (configuration not stated) | -7.24% |
| O=C1COC2(CCN(Cc3ccsc3)CC2)CN1 | 24.9% |
| Cn1cccc1CN(C(=O)CC(CC(=O)O)c1cccs1)C1CC1 (configuration not stated) | -42.1% |
| COC1CCN(C(=O)COC(C)=O)CC(=O)N(C)c2ccccc21 (configuration not stated) | 32.1% |
| Cc1nc(N2CCC(O)(c3ccccc3)CC2)c2c(C)nn(C)c2n1 | 28.4% |

| SMILES | INHIBITION |
| --- | --- |
| CC(NCc1c(C(C)C)nn(C)c1N1CCOCC1)C(=O)N(C)C (configuration not stated) | 19.45% |
| O=C(Cc1ccsc1)N1CCC(c2ccncc2)CC1 | 45.2% |
| c1cc2c(cc1CN1CCN(Cc3noc(C4CC4)n3)CC1)OCO2 | -28% |
| CC(=O)N[C@@H]1CN(C(=O)c2cc3sccc3[nH]2)C[C@H]1c1ccc(C)o1 | -7.94% |
| O=C([C@H]1CN(Cc2ccoc2)C[C@H]2OCC[C@@H]12)N1CCCCO1 | 39.4% |
| c1csc(SCC2CN=C(N3CCOCC3)S2)c1 (configuration not stated) | -12.9% |
| CN(CCCOc1ccc(F)cc1)Cc1nc2c(cnn2C)c(=O)[nH]1 | 39.2% |
| CCCc1n[nH]c(C2CN(C(=O)c3cncnc3C)CCO2)n1 (configuration not stated) | 36.1% |
| N#Cc1ccc(CN2CCc3sccc3C2)c(F)c1 | 4.95% |
| COc1ccc(Oc2ccc(C(F)(F)F)cn2)cc1CN1CCCC1 | 63.7% |
| CN(C)CCOCC1CN(C(=O)N2CCCC2)Cc2ccnn2C1 (configuration not stated) | 46.6% |
| O=C(O)CC1COCCN1CCCc1ccccc1 (configuration not stated) | 56.2% |
| CCn1c(CN2CCN(CCO)CC2)nc2c(F)cccc21 | 24.95% |
| Cc1cc2cccc(NC(=O)N3CC[C@H]4CC[C@@H](C3)N4C)c2o1 | -4.01% |
| CCc1ncc(C(=O)NCCN(C)S(C)(=O)=O)cn1 | 43.2% |
| Cc1cc(CN(C)CCC(O)c2ccccc2)nn1C (configuration not stated) | -3.3% |
| Cc1nn(C)c(C)c1C(=O)N1CCOCC1CC(=O)c1ccco1 (configuration not stated) | 17.4% |
| O=C1CO[C@@H]2CN(S(=O)(=O)c3ccc(F)cc3)C[C@H]2N1 | 82.2% |
| O=C1NCC2(CCCN(C(=O)c3c[nH]nc3C3CCCCC3)C2)O1 (configuration not stated) | 31.8% |
| O=C(NCc1cccc(Cl)c1)C1=NOC2(CCNC2)C1 (configuration not stated) | 21.5% |
| CC1=N[C@@]2(CC[C@@H]3CN(C(=O)NCCc4ccccc4)C[C@@H]32)C(=O)N1 | 13.6% |
| c1nc(COCC2CC2)c2n1CCCN(CC1CC1)C2 | 11.5% |
| COC(=O)CC1CCN(C(=O)c2ccc(-n3nnnc3C)cc2)CC1 | 27% |
| CCCNC(=O)CN1CCN(c2nc(CC)ns2)CC1 | -23.2% |
| Cc1cccc(NC(=O)c2csc(NCC(C)C)n2)n1 | -27.5% |
| Cc1nn(C)c2nc(NC(C)c3n[nH]c(=O)[nH]3)sc12 (configuration not stated) | 28.5% |

| SMILES | INHIBITION |
| --- | --- |
| O=C(NCC1CC1)Nc1ccc(OCC(F)(F)F)nc1 | 23.73% |
| Cc1[nH]ncc1C(C)NCc1ccc(F)cc1 (configuration not stated) | 63.7% |
| COCCN1C[C@@H]2CN(Cc3ccc(C)s3)CCC[C@]2(C(=O)O)C1 | 24.9% |
| Cc1ccc(N2CCN(C(=O)COc3nccc(C)n3)CC2)nn1 | 50.5% |
| Cc1nc(C)n(C2CCCN(C(=O)COc3cccc(C#N)c3)C2)n1 (configuration not stated) | 22.3% |
| Cc1ccc(N2CCCC(c3[nH]ncc3Cc3ccccc3)C2)nn1 (configuration not stated) | 47.2% |
| COc1c(C2CCCN2Cc2csc(C(C)C)n2)c(C)nn1C (configuration not stated) | 20.1% |
| COCCN1CCC2(CC1)CC(COC)N(c1ncccn1)C2 (configuration not stated) | 23.5% |
| O=C1CCNc2ncc(-c3ccc(Cl)cc3)cc2CN1C1CC1 | 7.85% |
| CC(=O)Nc1nc(CS(=O)(=O)Cc2ccccc2)cs1 | 55.4% |
| O=C(NC[C@]12COC[C@H]1CN(Cc1nccs1)C2)c1ccccc1 | 23.7% |
| CCC(c1ccccc1)N1CCN(CCO)CC1 (configuration not stated) | 52.1% |
| CCc1ncnc2c1CCN(CCOC)CC2 | 32.5% |
| C=C(C)COc1ccccc1CN1CCC(C(=O)NCC)C1 (configuration not stated) | 3.06% |
| CN(CC(=O)NC1CC1)C(=O)c1csc(Br)c1 | 37.2% |
| CC1CCN(C(=O)[C@H]2C[C@@H]3CCN(CC4CCOCC4)C[C@@H]3O2)CC1 | 24.9% |
| COc1ccc(NC(=O)C(C)n2cncn2)cn1 (configuration not stated) | -33.9% |
| CN(C)c1cc(C2CCCN(S(=O)(=O)c3cn(C)cn3)C2)ccn1 (configuration not stated) | -44.2% |
| CCCn1cc(NC(=O)c2cccnc2O)ccc1=O | 58.5% |
| c1cnc2[nH]c(C3CCCNC3)c(CN3CCCOCC3)c2c1 (configuration not stated) | -15.3% |
| CCOC(=O)N1CCN(CC(=O)Nc2ccc(F)cc2Cl)CC1 | 25.6% |
| O=C(CN1CCCC1CCCO)NCc1ccccn1 (configuration not stated) | 29.4% |
| O=C1CC(c2cccc(Cl)c2)c2snc(C(=O)O)c2N1 (configuration not stated) | 55.7% |
| CSc1cccc(CN(C)C(=O)Cn2ncc(N3CCCC3)cc2=O)c1 | 25.1% |
| Cc1cc(-c2ccnn2C)nc(C2CCCN(S(C)(=O)=O)C2)n1 (configuration not stated) | 16.99% |
| Cn1nccc1-c1cccc(CC2CCN(S(C)(=O)=O)C2)n1 (configuration not stated) | 12.905% |

| SMILES | INHIBITION |
| --- | --- |
| CC(NC(=O)c1cc2n(n1)CCCN(C(C)C)C2)c1cn2ccsc2n1 (configuration not stated) | -59.5% |
| CCO[C@H]1C[C@@H](O)C12CCN(S(=O)(=O)c1ccccc1OC)CC2 | 46.4% |
| CNC(=O)CN([C@H]1C[C@H]2CCOC[C@H]2C1)S(=O)(=O)c1ccccc1 | 19.2% |
| Cn1ncc2c(=O)[nH]c(CN3CCc4ccccc4C3)nc21 | 40% |
| CCn1cc2c(n1)CN(Cc1cnn(C)c1)CC2COCC1CC1 (configuration not stated) | 63.7% |
| CCOCCCNc1ncc(-c2onc(C)c2C)c(-c2ccco2)n1 | 27.465% |
| CNc1snc(C)c1C(=O)N1CCCC(n2cccn2)C1 (configuration not stated) | 46.2% |
| Cc1cc(O)cc(=O)n1CCCC(=O)Nc1n[nH]c2cccc(F)c12 | 5.03% |
| CCc1ncncc1C(=O)N1CCN(Cc2cscn2)CC1 | 15.5% |
| Cc1cc(F)ccc1CN1CCCC(O)(CN2CCCC2)C1 (configuration not stated) | 55% |
| c1cnnc(N2CCCC(NCc3nc(-c4ccsc4)no3)C2)c1 (configuration not stated) | 59.3% |
| COc1cccc2c(=O)n(Cc3ccnc(C)c3)cnc12 | 17.5% |
| CC(NC(=O)NCCCn1cncn1)c1ccc(C#N)cc1 (configuration not stated) | 24.75% |
| COc1ccccc1Oc1ncccc1CNC(=O)C(C)N1CCCC1 (configuration not stated) | 21.7% |
| Cc1ccc(CN(CCN(C)C)Cc2nc3ccccc3[nH]2)s1 | 36.5% |
| CCCS(=O)(=O)N1C[C@H]2CC[C@@H](C1)N(Cc1cscn1)C2=O | 53.3% |
| Cc1cc(N2CCC(c3n[nH]c4nccnc34)C2)ncn1 (configuration not stated) | -4.51% |
| CN(Cc1ccco1)[C@@H]1CN(Cc2cccs2)C[C@@H]2CCCO[C@@H]21 | 31.4% |
| Cc1cnn(CC2CCCCN2C(=O)c2nccnc2N)c1 (configuration not stated) | -19.9% |
| COCCN(CCOC)S(=O)(=O)N(C)Cc1ccncc1 | 56% |
| Cc1ccnn1CC(=O)N(C)Cc1cnn(-c2ccccc2)c1 | 50.8% |
| COc1cccc2c1OCC(NCc1cnn(-c3ccccc3F)c1)C2 (configuration not stated) | 53.8% |
| CN(C)C(=O)CN1C[C@H]2CC[C@@H](C1)N(C(=O)CCn1cncn1)C2 | 56.8% |
| O=C([C@H]1C[C@H]2OCC[C@H]2N(CC2CCOCC2)C1)N1CCCCO1 | 50.9% |
